The results in this text go back to PubChem BioAssay (Tox21).

Results filed as inconclusive are left out. Where a call stands in place of a potency, no number is given. The source made the active and inactive calls. Calls come from the whole dose curve; as a rule, active = well fitted cell-killing curve with a large enough effect in the repeat runs; inconclusive = weak or mixed curves, or effect the other way; inactive = flat fitted curve, though single readings scatter.

The nature of the first assay: cAMP Responsive Elements (CRE) small molecule antagonists, cell-based qHTS assay: qHTS cell viability counter screen (AID 2060913). Note: nearly all actives have a fitted effect of over 40% in size. The conditions noted are these: CRE-bla HEK293T viability, CellTiter-Glo luminescence, 5 h; series mostly up to 92.4 µM. In outline: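 Cytotoxicity read in the same wells as the CRE-bla HEK293T antagonist assay: after 3 h compound with 0.25 uM NKH477 final and 2 h beta-lactamase substrate, CellTiter-Glo luminescence measured.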
As for `CN(CCCN1c2ccccc2CCc2ccccc21)CC(=O)c1ccc(Cl)cc1`, the Potency result was “inactive”.
Still for that read-out and setting: the result for `CCCC(C(=O)OCCN(CC)CC)(c1ccccc1)c1ccccc1` reads “inactive”; that for `C=C(C)C(=O)OCCC[Si](OC)(OC)OC`, “inactive”.
As for `CC(C)(N)C#N`, the Potency entry was “inactive”.
For the compound `CC1=NN(c2ccc(S(=O)(=O)O)cc2)C(=O)C1`, the Potency result is “inactive”.
With `CCCCCCCCC(=O)OCC(C)OC(=O)CCCCCCCC` (stereo not given), the Potency entry is “inactive”.
Turning to `COc1cc(OC)c(C(=O)CCCN2CCCC2)c(OC)c1`, the Potency entry is “inactive”.
`O=[N+]([O-])c1ccccc1C(F)(F)F`: the Potency entry was “inactive”.
On the same count and under the same terms, the result for `CN(C)c1ccncc1` reads “inactive”; that for `CC(=O)c1sc(C)nc1C`, “inactive”.
Consider `OCCCS`, for which the Potency result is “inactive”.
As for `Oc1c(Br)cc(Br)c2cccnc12`, the Potency entry was “inactive”.
As to `NNc1nc(-c2ccc(N)cc2)cs1`, the Potency result was “inactive”.
In the case of `O=CNc1ccccc1`, the Potency result is “inactive”.
Regarding `CN(C)CCN(Cc1ccc(Cl)cc1)c1ccccn1`, the Potency entry was “inactive”.
For `Sc1nc2ccccc2s1`, the Potency result was “inactive”.
Take `NCCOCCOCCN`: the Potency result was “inactive”.
As for `C=CN1CCCC1=O`, the Potency entry is “inactive”.
Turning to `CCCCN(CCCC)C(=O)N(CCCC)CCCC`, the Potency entry is “inactive”.
As to `NC(N)=O`, the Potency entry was “inactive”.
On to `O=c1cc[nH]c(=O)[nH]1`, for which the Potency result was “inactive”.
On to `CC(C)SCc1ccco1`, for which the Potency result is “inactive”.
As to `O=C(NC(Cc1cc(=O)[nH]c2ccccc12)C(=O)O)c1ccc(Cl)cc1` (stereo not given), the Potency entry is “inactive”.
On to `COc1ccc2c(c1)c1c3n2CCN(C)C3=NCC1`, for which the Potency result is “inactive”.
Regarding `COc1ccc2cccc(CCNC(C)=O)c2c1`, the Potency result is “inactive”.
As to `CCSC(=O)N(CC)CC`, the Potency entry was “inactive”.
Consider `O=C1c2ccccc2C(=O)c2c(Cl)cccc21`, for which the Potency result was “inactive”.
Take `COc1ccccc1C=O`: the Potency entry is “inactive”.
For the compound `CCC(=O)OC(=O)CC`, the Potency result is “inactive”.
Turning to `O=C(Nc1ccccc1)c1ccccc1O`, the Potency result was “inactive”.
Same read-out and setting: the result for `Nc1cccc(S(=O)(=O)c2cccc(N)c2)c1` reads “inactive”.
Same read-out and setting: for `CCCCOC(=O)c1ccc(O)cc1` the value was “inactive”; for `CC(C)CCCC(C)N` (stereo not given), “inactive”; for `CC(C)(C)[C@@H](O)[C@@H](Cc1ccc(Cl)cc1)n1cncn1`, “inactive”.
For the compound `CCc1cccc(N(C)C(N)=Nc2cccc3ccccc23)c1`, the Potency result was “inactive”.
Regarding `Nc1cccc(C(F)(F)F)c1`, the Potency entry is “inactive”.
`CCCn1cnc2c1c(=O)n(CCCCC(C)=O)c(=O)n2C`: the Potency result was “inactive”.
Consider `C[C@@H]1C[C@H]2[C@@H]3CCC4=CC(=O)C=C[C@]4(C)[C@@]3(F)[C@@H](O)C[C@]2(C)[C@@]1(O)C(=O)CO`, for which the Potency result was “inactive”.
As for `O=[N+]([O-])c1ccc2c(c1)Cc1ccccc1-2`, the Potency result was “inactive”.
`COc1ccc(Cc2cnc(N)nc2N)cc1OC`: the Potency entry was “inactive”.

The nature of a further assay: cAMP Responsive Elements (CRE) small molecule agonists, cell-based qHTS assay: qHTS cell viability counter screen (AID 2060914). Note: nearly all actives have a fitted effect of over 50% in size. The conditions noted are these: CRE-bla HEK293T viability, CellTiter-Glo luminescence, 5 h; series mostly up to 92.4 µM. In outline: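 CRE-bla HEK293T cells in 10% dialyzed FBS medium were exposed to compounds for 3 h at 37C after 18 h plating. CellTiter-Glo was then added in the same wells, and luminescence was read after 30 min at room temperature.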
In general terms: qHTS replaces the single test concentration by a dilution series.
Turning to `CN(CCCN1c2ccccc2CCc2ccccc21)CC(=O)c1ccc(Cl)cc1`, the Potency result is “inactive”.
For the compound `CCCC(C(=O)OCCN(CC)CC)(c1ccccc1)c1ccccc1`, the Potency entry is “inactive”.
On to `C=C(C)C(=O)OCCC[Si](OC)(OC)OC`, for which the Potency entry is “inactive”.
Take `CC(C)(N)C#N`: the Potency entry was “inactive”.
For `CC1=NN(c2ccc(S(=O)(=O)O)cc2)C(=O)C1`, the Potency result was “inactive”.
Turning to `CCCCCCCCC(=O)OCC(C)OC(=O)CCCCCCCC` (stereo not given), the Potency result was “inactive”.
On to `COc1cc(OC)c(C(=O)CCCN2CCCC2)c(OC)c1`, for which the Potency entry was “inactive”.
In the case of `O=[N+]([O-])c1ccccc1C(F)(F)F`, the Potency result was “inactive”.
Turning to `CN(C)c1ccncc1`, the Potency result is “inactive”.
Turning to `CC(=O)c1sc(C)nc1C`, the Potency entry is “inactive”.
As to `OCCCS`, the Potency result was “inactive”.
The same measure, in the same setting: for `Oc1c(Br)cc(Br)c2cccnc12` the value was “inactive”; for `NNc1nc(-c2ccc(N)cc2)cs1`, “inactive”; for `O=CNc1ccccc1`, “inactive”.
Turning to `CN(C)CCN(Cc1ccc(Cl)cc1)c1ccccn1`, the Potency entry is “inactive”.
Turning to `Sc1nc2ccccc2s1`, the Potency result is “inactive”.
Take `NCCOCCOCCN`: the Potency result is “inactive”.
Same read-out and setting: the result for `C=CN1CCCC1=O` reads “inactive”.
Regarding `CCCCN(CCCC)C(=O)N(CCCC)CCCC`, the Potency result is “inactive”.
Still for that read-out and setting: for `NC(N)=O` the value was “inactive”.
For the compound `O=c1cc[nH]c(=O)[nH]1`, the Potency result is “inactive”.
As to `CC(C)SCc1ccco1`, the Potency entry was “inactive”.
The same measure, in the same setting: for `O=C(NC(Cc1cc(=O)[nH]c2ccccc12)C(=O)O)c1ccc(Cl)cc1` (stereo not given) the value was “inactive”; for `COc1ccc2c(c1)c1c3n2CCN(C)C3=NCC1`, “inactive”.
Still for that read-out and setting: for `COc1ccc2cccc(CCNC(C)=O)c2c1` the value was “inactive”; for `CCSC(=O)N(CC)CC`, “inactive”.
`O=C1c2ccccc2C(=O)c2c(Cl)cccc21`: the Potency result was “inactive”.
Turning to `COc1ccccc1C=O`, the Potency entry is “inactive”.
Same read-out and setting: the result for `CCC(=O)OC(=O)CC` reads “inactive”.
For the compound `O=C(Nc1ccccc1)c1ccccc1O`, the Potency entry is “inactive”.
Regarding `Nc1cccc(S(=O)(=O)c2cccc(N)c2)c1`, the Potency result was “inactive”.
Take `CCCCOC(=O)c1ccc(O)cc1`: the Potency result is “inactive”.
Turning to `CC(C)CCCC(C)N` (stereo not given), the Potency entry was “inactive”.
With `CC(C)(C)[C@@H](O)[C@@H](Cc1ccc(Cl)cc1)n1cncn1`, the Potency result was “inactive”.
`CCc1cccc(N(C)C(N)=Nc2cccc3ccccc23)c1`: the Potency entry was “inactive”.
Take `Nc1cccc(C(F)(F)F)c1`: the Potency result is “inactive”.
`CCCn1cnc2c1c(=O)n(CCCCC(C)=O)c(=O)n2C`: the Potency entry was “inactive”.
Consider `C[C@@H]1C[C@H]2[C@@H]3CCC4=CC(=O)C=C[C@]4(C)[C@@]3(F)[C@@H](O)C[C@]2(C)[C@@]1(O)C(=O)CO`, for which the Potency result is “inactive”.
`O=[N+]([O-])c1ccc2c(c1)Cc1ccccc1-2`: the Potency result is “inactive”.
`COc1ccc(Cc2cnc(N)nc2N)cc1OC`: the Potency entry was “inactive”.
